Measurements from publication PMC10812921, “Transcriptional Coactivator BOB1 (OBF1, OCA-B) Modulates the Specificity of DNA Recognition by the POU-Domain Factors OCT1 and OCT2 in a Monomeric Configuration”.

Tests used:
POU1 (OCT1 POU domain) = POU1 (OCT1 POU domain) (human, UniProt P14859 260-458); assay: EMSA-SELEX-seq; no BOB1; 20 mM Tris-HCl pH 7.6, 140 mM NaCl, 10% glycerol, 0.5 mM EDTA, 0.05% Triton X-100, 0.1 mg/mL BSA, 0.1 mg/mL poly(dI-dC), 5 mM DTT, room temperature, 20 min; high values mean tight binding; settings: protein: recombinant; dsDNA, one strand shown
POU1 (OCT1 POU domain), sequence (P14859 260-458): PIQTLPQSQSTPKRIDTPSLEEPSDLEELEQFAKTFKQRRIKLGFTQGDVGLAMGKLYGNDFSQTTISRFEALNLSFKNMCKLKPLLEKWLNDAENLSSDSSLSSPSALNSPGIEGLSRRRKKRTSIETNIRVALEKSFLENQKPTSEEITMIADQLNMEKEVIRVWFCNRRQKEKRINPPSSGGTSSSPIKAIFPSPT
Procedure, shortened: (§1)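 Binding preference is the percentage of sequenced 8-mers matching a motif pattern. Tagged POU-domain proteins expressed in E. coli BL21 were purified under denaturing conditions and renatured. For binding, 30 ng protein met 300 ng of a PCR-amplified double-stranded random 35-nt library, with or without 28 ng coactivator protein, in 20 μL Tris–HCl pH 7.6 binding buffer for 20 min at RT. Complex bands were cut from native 6% PAGE, eluted and PCR-amplified over four rounds, then Illumina-sequenced.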

POU2 (OCT2 POU domain) = target: T1, POU2 (OCT2 POU domain) (human, UniProt P09086 175-386); assay: as above; settings: protein: recombinant; dsDNA, one strand shown
T1 sequence: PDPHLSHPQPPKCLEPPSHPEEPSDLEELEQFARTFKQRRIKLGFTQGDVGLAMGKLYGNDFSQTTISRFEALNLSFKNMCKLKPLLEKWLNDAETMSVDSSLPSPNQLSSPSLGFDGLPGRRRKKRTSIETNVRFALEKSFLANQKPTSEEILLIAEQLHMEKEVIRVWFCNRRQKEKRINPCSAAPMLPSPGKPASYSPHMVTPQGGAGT
Procedure, shortened: as §1

[1] = target: POU1 (OCT1 POU domain);BOB1 (OBF1, OCA-B) (human;human, UniProt P14859;Q16633 260-458;1-256, |); assay: EMSA-SELEX-seq; with BOB1 (ternary complex band); 20 mM Tris-HCl pH 7.6, 140 mM NaCl, 10% glycerol, 0.5 mM EDTA, 0.05% Triton X-100, 0.1 mg/mL BSA, 0.1 mg/mL poly(dI-dC), 5 mM DTT, room temperature, 20 min; high values mean tight binding; settings: protein: recombinant;recombinant; copies: 1;1; dsDNA, one strand shown
Procedure, shortened: as §1

[2] = target: T2, POU2 (OCT2 POU domain);BOB1 (OBF1, OCA-B) (human;human, UniProt P09086;Q16633 175-386;1-256, |); assay: as above; settings: protein: recombinant;recombinant; copies: 1;1; dsDNA, one strand shown
T2 sequence 1: T1 sequence
T2 sequence 2: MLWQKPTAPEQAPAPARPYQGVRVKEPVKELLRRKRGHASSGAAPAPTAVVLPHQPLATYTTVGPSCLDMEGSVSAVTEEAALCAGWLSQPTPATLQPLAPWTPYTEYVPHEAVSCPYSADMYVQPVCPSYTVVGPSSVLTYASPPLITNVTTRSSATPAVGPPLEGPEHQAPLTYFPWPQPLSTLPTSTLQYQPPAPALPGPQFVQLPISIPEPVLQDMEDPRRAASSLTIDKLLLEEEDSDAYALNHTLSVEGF
Procedure, shortened: as §1

Row | Sequence | binding signal (POU1 (OCT1 POU domain)) | binding signal (POU2 (OCT2 POU domain)) | binding signal [1] | binding signal [2]
1 | AACGAAAT | 0.0744 % of ANNNNAAN 8-mers | 0.0783 % of ANNNNAAN 8-mers | 0.0675 % of ANNNNAAN 8-mers | 0.0636 % of ANNNNAAN 8-mers
2 | ATCACAAC | 0.0194 % of ANNNNAAN 8-mers | 0.0242 % of ANNNNAAN 8-mers | 0.0222 % of ANNNNAAN 8-mers | 0.0165 % of ANNNNAAN 8-mers
3 | ACGGTAAG | 0.0351 % of ANNNNAAN 8-mers | 0.0311 % of ANNNNAAN 8-mers | 0.0359 % of ANNNNAAN 8-mers | 0.0413 % of ANNNNAAN 8-mers
4 | AGCTCAAT | 0.037 % of ANNNNAAN 8-mers | 0.0316 % of ANNNNAAN 8-mers | 0.0261 % of ANNNNAAN 8-mers | 0.0223 % of ANNNNAAN 8-mers
5 | AGCAAAAA | 0.0831 % of ANNNNAAN 8-mers | 0.0604 % of ANNNNAAN 8-mers | 0.11 % of ANNNNAAN 8-mers | 0.0644 % of ANNNNAAN 8-mers
6 | AGTTTAAG | 0.05 % of ANNNNAAN 8-mers | 0.0656 % of ANNNNAAN 8-mers | 0.0519 % of ANNNNAAN 8-mers | 0.0504 % of ANNNNAAN 8-mers
7 | AGTGGAAT | 0.0995 % of ANNNNAAN 8-mers | 0.121 % of ANNNNAAN 8-mers | 0.0847 % of ANNNNAAN 8-mers | 0.104 % of ANNNNAAN 8-mers
8 | AGGATAAC | 0.0263 % of ANNNNAAN 8-mers | 0.0437 % of ANNNNAAN 8-mers | 0.0293 % of ANNNNAAN 8-mers | 0.0355 % of ANNNNAAN 8-mers
9 | AGTTTAAA | 0.0881 % of ANNNNAAN 8-mers | 0.0938 % of ANNNNAAN 8-mers | 0.0808 % of ANNNNAAN 8-mers | 0.0751 % of ANNNNAAN 8-mers
10 | AGCTGAAG | 0.0187 % of ANNNNAAN 8-mers | 0.0265 % of ANNNNAAN 8-mers | 0.025 % of ANNNNAAN 8-mers | 0.0223 % of ANNNNAAN 8-mers
11 | ATGGAAAA | 0.233 % of ANNNNAAN 8-mers | 0.162 % of ANNNNAAN 8-mers | 0.289 % of ANNNNAAN 8-mers | 0.147 % of ANNNNAAN 8-mers
12 | ACACCAAA | 0.0149 % of ANNNNAAN 8-mers | 0.0184 % of ANNNNAAN 8-mers | 0.0121 % of ANNNNAAN 8-mers | 0.0149 % of ANNNNAAN 8-mers
13 | AAGTCAAG | 0.0332 % of ANNNNAAN 8-mers | 0.0403 % of ANNNNAAN 8-mers | 0.0367 % of ANNNNAAN 8-mers | 0.033 % of ANNNNAAN 8-mers
14 | AAACGAAT | 0.0767 % of ANNNNAAN 8-mers | 0.0783 % of ANNNNAAN 8-mers | 0.0675 % of ANNNNAAN 8-mers | 0.0792 % of ANNNNAAN 8-mers
15 | AGTCGAAT | 0.061 % of ANNNNAAN 8-mers | 0.0604 % of ANNNNAAN 8-mers | 0.0468 % of ANNNNAAN 8-mers | 0.0611 % of ANNNNAAN 8-mers
16 | ATTGGAAA | 0.0927 % of ANNNNAAN 8-mers | 0.0794 % of ANNNNAAN 8-mers | 0.11 % of ANNNNAAN 8-mers | 0.0735 % of ANNNNAAN 8-mers
17 | ATCGCAAG | 0.0179 % of ANNNNAAN 8-mers | 0.0219 % of ANNNNAAN 8-mers | 0.023 % of ANNNNAAN 8-mers | 0.0206 % of ANNNNAAN 8-mers
18 | ATCGTAAG | 0.0343 % of ANNNNAAN 8-mers | 0.0449 % of ANNNNAAN 8-mers | 0.0379 % of ANNNNAAN 8-mers | 0.0388 % of ANNNNAAN 8-mers
19 | AATCCAAA | 0.0507 % of ANNNNAAN 8-mers | 0.0386 % of ANNNNAAN 8-mers | 0.0726 % of ANNNNAAN 8-mers | 0.0371 % of ANNNNAAN 8-mers
20 | AACACAAG | 0.0194 % of ANNNNAAN 8-mers | 0.0253 % of ANNNNAAN 8-mers | 0.0219 % of ANNNNAAN 8-mers | 0.0206 % of ANNNNAAN 8-mers
21 | AAGAGAAG | 0.0339 % of ANNNNAAN 8-mers | 0.0403 % of ANNNNAAN 8-mers | 0.0402 % of ANNNNAAN 8-mers | 0.0438 % of ANNNNAAN 8-mers
22 | ACGGCAAT | 0.0332 % of ANNNNAAN 8-mers | 0.0368 % of ANNNNAAN 8-mers | 0.0336 % of ANNNNAAN 8-mers | 0.0289 % of ANNNNAAN 8-mers
23 | AGGAGAAA | 0.0572 % of ANNNNAAN 8-mers | 0.0541 % of ANNNNAAN 8-mers | 0.0539 % of ANNNNAAN 8-mers | 0.0471 % of ANNNNAAN 8-mers
24 | AAGGGAAT | 0.115 % of ANNNNAAN 8-mers | 0.121 % of ANNNNAAN 8-mers | 0.0765 % of ANNNNAAN 8-mers | 0.0908 % of ANNNNAAN 8-mers
25 | ACGAGAAC | 0.0179 % of ANNNNAAN 8-mers | 0.0178 % of ANNNNAAN 8-mers | 0.0156 % of ANNNNAAN 8-mers | 0.0165 % of ANNNNAAN 8-mers
26 | AATTTAAG | 0.15 % of ANNNNAAN 8-mers | 0.142 % of ANNNNAAN 8-mers | 0.144 % of ANNNNAAN 8-mers | 0.12 % of ANNNNAAN 8-mers
27 | ACTTCAAG | 0.0194 % of ANNNNAAN 8-mers | 0.0236 % of ANNNNAAN 8-mers | 0.0168 % of ANNNNAAN 8-mers | 0.0256 % of ANNNNAAN 8-mers
28 | ATTGAAAC | 0.0431 % of ANNNNAAN 8-mers | 0.0322 % of ANNNNAAN 8-mers | 0.0406 % of ANNNNAAN 8-mers | 0.0396 % of ANNNNAAN 8-mers
29 | ATTCCAAA | 0.0481 % of ANNNNAAN 8-mers | 0.0564 % of ANNNNAAN 8-mers | 0.041 % of ANNNNAAN 8-mers | 0.0578 % of ANNNNAAN 8-mers
30 | ACGTAAAT | 0.217 % of ANNNNAAN 8-mers | 0.172 % of ANNNNAAN 8-mers | 0.232 % of ANNNNAAN 8-mers | 0.147 % of ANNNNAAN 8-mers
